Most compounds without a hit are left out; they make up all but 2.6% or so of the library.
Exocytosis inh – blocks lytic granule exocytosis; actives 0.66% (n = 360,000); inhibition, % at 10 µM; AID 651702; TALL-104 LAMP-1 surface exposure, flow cytometry; cells stimulated with thapsigargin and PMA;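 active means inhibition above about 55%, limit read from the data; inconclusive means no clear call, values can overlap the other calls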
Rce1 inh – yeast Ras-converting enzyme inhibition; Q03530; yeast membranes, quenched prenylated peptide cleavage fluorescence; calls only; actives 0.27% (n = 290,000); AID 2563;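 active means fall in fluorescence gain of 50% or more versus controls, with final raw signal at or below 3038400; inconclusive means same 50% fall but final raw signal above 3038400; inactive means fall in fluorescence gain under 50%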
Target sequence (Q03530 whole entry, looked up): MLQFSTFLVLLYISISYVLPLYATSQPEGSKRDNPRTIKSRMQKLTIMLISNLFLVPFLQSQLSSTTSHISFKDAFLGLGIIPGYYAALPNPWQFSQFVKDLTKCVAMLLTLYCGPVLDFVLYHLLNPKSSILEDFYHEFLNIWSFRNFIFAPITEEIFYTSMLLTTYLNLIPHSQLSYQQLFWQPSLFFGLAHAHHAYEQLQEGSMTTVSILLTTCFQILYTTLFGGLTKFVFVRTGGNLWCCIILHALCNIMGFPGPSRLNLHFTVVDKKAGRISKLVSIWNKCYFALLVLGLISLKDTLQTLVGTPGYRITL
M18AAP inhibitor – PfM18AAP enzyme inhibition | recombinant PfM18AAP, H-Glu-NHMec fluorogenic cleavage | AID 1822 | inhibition, % at 7.35 µM | actives 1.2% (n = 290,000);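 active means inhibition above the campaign mean inhibition over all tested compounds plus 3 SD, cut at about 28% in these data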
ABHD5-PLIN5 inh – ABHD5-PLIN5 protein interaction inhibition; Q00G26+Q8WTS1; Split G. princeps luciferase complementation, luminescence, 4 h; inhibition, % at 4 µM; actives 0.78% (n = 360,000); AID 602281;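 active means inhibition above the mean inhibition across every tested compound plus 3 SD, cut at about 22% in these data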
Platelet DG rel – modulates dense granule release in human platelets; human platelet-rich plasma, SFLLRN dense granule ATP release, luminescence; inhibition, %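 (compounds screened at 7.5 µM in platelet-rich plasma)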; actives 0.22% (n = 300,000);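 active means mean replicate score, as percent of positive control, at or above 50; inconclusive means mean below 50 but at least one replicate at or above 50; inactive means mean and every replicate below 50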
Each line names hits and unclear results; the compound was inactive in the other large screens.

CC(C)CCC(C)N=Cc1c(O)n(Cc2ccccc2)c(=O)c2ccccc12 (configuration not stated)	none
COC(=O)c1c(NC(=O)C2CC(=O)NN2Cc2ccccc2)sc(C)c1C (configuration not stated)	Platelet DG rel 60
COC(CNC(=O)c1ccc2c(c1)nc(C)n2-c1cc(C)cc(C)c1)OC	none
Cc1c(C(=O)N2CCCCC2)c(S(=O)(=O)N(C)Cc2ccccc2)c(C)n1C	Platelet DG rel 56
CCOC(=O)N1CCC(NC(=O)c2ccc(CS(=O)c3ccc(Cl)cc3)o2)CC1 (configuration not stated)	none
Cc1ccc(C(=O)N2N=C(c3ccccc3O)CC2c2ccccc2)cc1 (configuration not stated)	Rce1 inh active
CN(Cc1ccccc1)c1nc2c(c(=O)n(C)c(=O)n2C)n1CCCc1ccccc1	Exocytosis inh 66
CC(=O)Oc1oc(-c2ccccc2)nc1C=Nc1ccc(N(C)C)cc1	Exocytosis inh 94 (no result: Rce1 inh)
CN1C(=O)/C(=C/c2cccc(Cl)c2)Sc2ccc(C(=O)N3CCOCC3)cc21	Rce1 inh active
CN1c2ccsc2C(O)=C(C(=S)Nc2ccccc2)S1(=O)=O	none
O=C(COC(=O)c1ccc(S(=O)(=O)N2CCCC2)cc1)NCc1ccccc1	Rce1 inh active
COc1ccc(C(=O)/C=C/c2ccccc2F)c(OC(=O)c2ccc([N+](=O)[O-])cc2)c1	ABHD5-PLIN5 inh 27.9
CSc1nnc(C(C)(C)C)c(=O)n1/N=C/c1ccccc1	none
COc1cccc2c(SCC(=O)N/N=C/c3ccccc3)cc(C)nc12	none
O=C(Cc1cccs1)NNC(=S)NC(=O)c1ccc(F)c(F)c1	M18AAP inhibitor 44
Cc1csc(SCC(=O)NCc2ccccc2)n1	none
CCCCCc1cc(=O)oc2c(C(CCN3CCCC(C)C3)c3ccc(N(C)C)cc3)c(OC)cc(OC)c12 (configuration not stated)	Exocytosis inh 81.1 (no result: M18AAP inhibitor)
Cc1cc(C)c(S(=O)(=O)N2CCOC2CNC(=O)C(=O)NCc2ccco2)c(C)c1 (configuration not stated)	none
Cc1nc2ccc(NC(=O)c3cc([N+](=O)[O-])cc([N+](=O)[O-])c3Cl)cc2s1	ABHD5-PLIN5 inh 56 (no result: Rce1 inh, Platelet DG rel)
COc1ccc(C2=NOC(C(=O)Nc3c(C)n(C)n(-c4ccccc4)c3=O)C2)cc1OC (configuration not stated)	none
COc1ccccc1C(=O)Nc1nc2ccc(S(C)(=O)=O)cc2s1	none
O=C(NNc1nc2cc3c(cc2s1)OCCO3)c1ccc(F)cc1	none
C=C1CC(COc2ccc3c(C)c(Cl)c(=O)oc3c2)(c2ccccc2)OC1=O (configuration not stated)	ABHD5-PLIN5 inh 62 (no result: Rce1 inh, M18AAP inhibitor, Platelet DG rel)
Cc1ccc(NC(=O)CN2C(=O)COc3ccc(C)cc32)nc1	none
O=[N+]([O-])c1ccc(Cl)c(-c2ccc(/C=N/n3cnnc3)o2)c1	none
COc1ccc(CNc2nc3nc(C)cc(C)n3n2)cc1	none
CCCCCc1cc(=O)oc2c(C(CCN3CCCC(C)C3)c3cc(OC)c(OC)c(OC)c3)c(OC)cc(OC)c12 (configuration not stated)	none (no result: M18AAP inhibitor)
O=C(O)c1ccc(Nc2nc3ccc(Cl)cc3[nH]2)cc1	Rce1 inh active
COc1ccc(-n2c(O)c(/C=N/NS(=O)(=O)c3ccc(C)cc3)c3ccccc3c2=O)cc1OC	none
COc1ccc(CCNCC(O)Cn2c3ccccc3c3ccccc32)cc1OC (configuration not stated)	ABHD5-PLIN5 inh 22.4
CC1CC(=O)NN=C1c1ccc(NCCO)c([N+](=O)[O-])c1 (configuration not stated)	Platelet DG rel 89
CCCNC(=O)C1CCN(S(=O)(=O)c2ccc3[nH]c(=O)ccc3c2)CC1	none
O=C(Nc1ccccc1)Nc1ccc(C(=O)N2CCCC2)cc1	Platelet DG rel 58
O=C(CCCCCN1C(=O)c2ccccc2C1=O)Nc1ccc(S(=O)(=O)N2CCCCC2)cc1	none
COc1cc(/C=C2\SC(=S)N(C(C(=O)O)c3ccccc3)C2=O)ccc1O (configuration not stated)	none
COc1ccc(NS(=O)(=O)c2ccc(C)c(C(=O)NNC(=O)c3ccccc3O)c2)cc1	none (no result: M18AAP inhibitor)
CCCCNC(=O)C(CC)Sc1nc2sc(C(=O)OC)c(C)c2c(=O)n1N (configuration not stated)	Rce1 inh active
O=C(CSc1nc2ncccc2[nH]1)NC1CCCC1	none
CCc1cc(=O)oc2cc(OCC(=O)NC3CC(C)(C)NC(C)(C)C3)ccc12	none
COc1cccc(C(=O)NCCS(=O)(=O)NCc2ccco2)c1	none (no result: M18AAP inhibitor)
CCOc1ccccc1N1CC(C(=O)Nc2nccs2)CC1=O (configuration not stated)	Platelet DG rel 52
C/C(=N\NC(=O)CN1CCN(S(=O)(=O)c2ccc(C)cc2)CC1)c1ccncc1	none
CS(=O)(=O)Nc1ccccc1C(=O)NC1CC2CCC1C2 (configuration not stated)	Rce1 inh active
CN1CCN(CCCNC(=O)c2cc3c(-c4ccc(Cl)cc4)nn(C)c3s2)CC1	Rce1 inh active
CNc1nc(CC(C)=O)ns1	none
C=CCOc1ccc(/C=C2/C(=O)ON=C2C)cc1OC	M18AAP inhibitor 30
O=c1oc2cc(O)c(Cl)cc2c2ccccc12	none
Cc1oc(C(C)(C)C)cc1C(=O)Nc1cccc(C(=O)O)c1	none
Nc1ccccc1N=Cc1ccc(-c2cccc(Cl)c2)o1	Exocytosis inh 96
O=C(c1ccc(Cl)cc1)C1CCCN(Cc2ccc(Oc3ncccn3)cc2)C1 (configuration not stated)	Platelet DG rel 52
CCN(C(=O)CSc1nc2cc(S(=O)(=O)N(CC)CC)ccc2o1)C1CCS(=O)(=O)C1 (configuration not stated)	M18AAP inhibitor 28
O=C(O)CSCC(=O)Nc1ccccc1	none
O=C(N/N=C\C=C\c1ccco1)C1COc2ccccc2O1 (configuration not stated)	ABHD5-PLIN5 inh 23
Cn1cc(Br)c(C(=O)N2CCCCCC2)n1	none
N/C(=N\N=C\c1cccc(O)c1)c1nonc1N	Platelet DG rel 70
CC(O)(c1ccc(F)c(F)c1)c1nc(-c2ccoc2)cs1 (configuration not stated)	ABHD5-PLIN5 inh 22 (no result: Rce1 inh, M18AAP inhibitor, Platelet DG rel)
COc1ccc(C(=O)O/N=C2\C(=O)N(C)c3ccccc32)cc1	Exocytosis inh 66.3 (no result: Rce1 inh, M18AAP inhibitor)
Cc1cc(Br)ccc1N=C1NC(=O)CS1	M18AAP inhibitor 30
COc1ccccc1C(=O)Nc1nc(-c2ccc(S(=O)(=O)N3CCOCC3)cc2)cs1	Exocytosis inh 64.9
Cc1nc2ccc(NC(=O)c3ccc(Cl)c([N+](=O)[O-])c3)cc2s1	none
Cc1ccccc1C(=O)OCn1nnc2ccccc2c1=O	Platelet DG rel 92
CCOC(=O)Cn1c(=O)n(Cc2ccco2)c(=O)c2ccc(C(=O)NC3CCCC3)cc21	Platelet DG rel 90
CCCCOc1ccccc1C1C(C(=O)OC)=CN(CC)C=C1C(=O)OC	Platelet DG rel 51
O=C(/C=C/c1ccc(O)c(O)c1)O[C@@H]1C[C@](O)(C(=O)O)C[C@@H](O)[C@H]1O	none (no result: M18AAP inhibitor)
N=c1oc2cc(O)ccc2cc1C(=O)Nc1nc2ccccc2s1	Rce1 inh active

Screening data as filed in PubChem BioAssay.
